# Hits are enriched below; roughly 1.8% of the tested compounds scored in any of these assays.
# KLF5 inhibitor = inhibitors of KLF5 expression; inhibition, % at 5 µM; DLD-1 KLF5 promoter-luciferase reporter, luminescence; 290,000 tested, 0.23% active;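 active = inhibition above a per-plate limit of that plate's mean compound inhibition plus 3 SD, cut at about 60% in these data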;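 also: 0% = DMSO wells and 100% = LY294002 at 200 µM; higher means less KLF5 promoter-driven luciferase light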
# Ba/F3 V617F tox = reduce viability of Ba/F3 cells dependent on JAK2V617F; Ba/F3 EpoR-JAK2V617F viability, ATP luminescence; inhibition, % at 5.6 µM; 220,000 tested, 1.1% active;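 active = inhibition above the campaign mean plus 3 SD over all tested compounds, cut at about 24% in these data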;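 also: cytokine-independent growth of Ba/F3 cells driven by EpoR plus mutant JAK2; 0% = DMSO-treated cells and 100% = JAK inhibitor I control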
# BaF3 tox = parental Ba/F3 viability inhibition as JAK2V617F counter-screen; CellTiter-Glo ATP luminescence; inhibition, % at 5.6 µM; 220,000 tested, 1.1% active;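 active = inhibition above a per-campaign cutoff, the mean inhibition of all tested compounds plus 3 SD, cut at about 27% in these data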;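 also: 0% = DMSO wells and 100% = JAK Inhibitor I control wells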
# APP 5UTR inh = APP translation inhibition; SH-SY5Y APP 5'UTR-luciferase reporter, luminescence; inhibition, % at 2 µM; 190,000 tested, 0.82% active; AID 1285;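 active = inhibition above a set limit, derived from the sample mean plus 3 SD, cut at about 45% in these data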
# IEC-6 cytotox = kills IEC-6 intestinal cells in KLF5 counter-screen | inhibition, % at 5 µM | IEC-6 cytotoxicity, luminescence viability | 290,000 tested, 0.78% active;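 also: 0% = plate median of test compound wells and 100% = cytotoxic reference compound wells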
# IEC-6 tox confirm = IEC-6 cytotoxicity, confirmation assay. shares compounds with IEC-6 cytotox. IEC-6 rat intestinal epithelial viability, luminescence. 1,900 tested, 63% active. AID 1907. inhibition, % at 5 µM;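 also: 0% = vehicle and 100% = reference cytotoxic drug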
# * = called active by the depositor; nt = no result shown. Rule as the data show it, unless noted: active = inhibition above about 22%; inactive = the rest.
SMILES,KLF5 inhibitor,Ba/F3 V617F tox,BaF3 tox,APP 5UTR inh,IEC-6 cytotox,IEC-6 tox confirm
COc1ccc(N(CC(=O)NCc2ccc3c(c2)OCO3)C(=O)c2csnn2)cc1,-37,nt,nt,nt,-4,nt
CCOc1ccc(NC(=O)c2cccc3ccccc23)cc1,-17,nt,nt,nt,22*,14
Fc1ccc(Nc2nc(N3CCOCC3)nc(N3CCOCC3)n2)cc1,-4,nt,nt,nt,2,nt
COc1ccc(-n2c(-c3ccc(Br)cc3)nc(=S)c3c2CCCC3)cc1,-11,-3,4,8,-1,nt
CC1=NN(c2nc(-c3ccc(C)cc3)cs2)C(=O)C1N=Nc1cccc(O)c1 (stereo not drawn),-34,3,8,5,-7,nt
COc1ccc(S(=O)(=O)N2CCOc3ccccc32)cc1,52,nt,nt,nt,60*,37*
Cc1cc(NC(=O)COc2cccc([N+](=O)[O-])c2)no1,0,nt,nt,nt,-1,nt
COC(=O)c1cccc(NC(=O)C(C)(C)C)c1,3,0,-1,nt,-4,nt
NC(=O)N/N=C/c1ccccc1OCc1cccc2ccccc12,-36,nt,nt,nt,-4,nt
CCN1CCc2c(sc(NC(=O)c3cc4ccccc4cc3OC)c2C(N)=O)C1,-20,nt,nt,nt,27*,2
Cc1cc(N/N=C/c2ccc(F)cc2)nc(-n2nc(C)cc2C)n1,-2,3,1,nt,8,nt
Nc1nc(Cl)nc2c1ncn2[C@H]1C[C@H](O)[C@@H](CO)O1,19,101*,95*,76*,90*,68*
CC1CCCCN1CCCNC(=O)c1ccc(N2CCCC2=O)cc1 (stereo not drawn),22,nt,nt,nt,-2,nt
Cc1ccc(C)c(C2NC(=O)c3ccccc3N2)c1 (stereo not drawn),42,42*,39*,nt,63*,51*
O=c1[nH]c(/C=C/c2ccccc2F)nc2ccccc12,24,nt,nt,nt,79*,63*
Cc1ccc(Oc2c(F)c(F)nc(N3CCCC3)c2F)cc1,-27,0,2,-1,-7,nt
CN1C2CCC1/C(=C\c1ccccc1F)C(=O)/C2=C/c1ccccc1F,-23,17,4,0,33*,0
O=C(CC1CCCCC1)Nc1ncn[nH]1,-25,5,4,-1,-2,nt
CC(C)(Cc1cccc(CC(C)(C)C(=O)O)c1)C(=O)O,-19,nt,nt,nt,1,nt
COc1cc(OC)cc(C(=O)N/N=C/c2ccc(OC)c(COc3ccc(F)cc3)c2)c1,41,10,55*,87*,65*,40*
CN(Cc1ccccc1)C1=CC(=[N+]2CCCCC2)CC(C)(C)C1,20,98*,79*,nt,34*,19
COc1ccc(CNC(=O)C/C(C)=N/NC(=O)c2cc(OC)cc(OC)c2)cc1,39,nt,nt,nt,77*,5
Cc1ccc(-c2nc(Nc3cccc(O)c3)c3ccccc3n2)cc1,-25,nt,nt,nt,-2,nt
Nc1c(C(=O)OCC(=O)NCc2ccccc2)[nH]c(=O)[nH]c1=O,-18,-3,3,nt,-6,nt
Cc1ccc2c(c1)C(=O)CCCCC(=O)N2,9,-1,-11,nt,5,nt
SMILES,KLF5 inhibitor,Ba/F3 V617F tox,BaF3 tox,APP 5UTR inh,IEC-6 cytotox,IEC-6 tox confirm
Clc1cccc2c1Sc1ccccc1CC2N1CCNCC1 (stereo not drawn),1,6,8,2,23*,9
CCC(C)NCCOCCOc1ccc(Cl)c2ccccc12 (stereo not drawn),-14,5,1,-4,34*,15
CC(=O)/C(C#N)=C1\NC(=O)C(Cc2ccccc2)S1 (stereo not drawn),10,-1,2,5,76*,51*
COC(=O)c1ccccc1NC(=O)C1CCN(C(=O)c2ccc(OC)cc2)CC1,-20,1,1,-1,-3,nt
COc1ccccc1NC(=O)N1CCCC1,-13,5,4,0,1,nt
Cc1ccc(-c2ccc(=O)n(Cc3c(F)cccc3Cl)n2)cc1,-18,nt,nt,nt,-1,nt
CCC1=Nc2cc(C(=O)NCCCOC)ccc2Sc2ccccc21,48,77*,79*,95*,88*,60*
COc1cccc(/C=N/Nc2ncnc(N)c2[N+](=O)[O-])c1OC,-23,2,4,-86,0,nt
O=C(C1=NN[C@@H]2C(=O)N(c3ccccc3C(F)(F)F)C(=O)[C@H]12)c1ccc2ccccc2n1,1,76*,54*,-14,71*,3
CCOc1ccc(C(=O)NC(=S)Nc2cccc(S(=O)(=O)NC3=NCCC3)c2)cc1,57,72*,79*,89*,65*,46*
NC(=O)c1c(NC(=O)c2ccc([N+](=O)[O-])o2)sc2c1CCCC2,24,nt,nt,nt,100*,39*
Cn1cc(CN2CCC(C(=O)N3CCCC3)CC2)c(-c2ccccc2F)n1,-8,-3,-1,3,-9,nt
CCOC(=O)c1ccc(NC(=O)Cn2ncc(Cl)c(Cl)c2=O)cc1,-1,56*,63*,96*,35*,32*
CC1CCCN(CCCCOc2cccc(Br)c2)C1 (stereo not drawn),-21,0,4,-21,7,nt
COc1ccc(C)cc1NS(=O)(=O)c1ccc(-c2cnc(C3CC3)o2)cc1,61,nt,nt,nt,90*,62*
COc1ccc(N(C)C(=O)C2CCN(S(=O)(=O)c3cccc4nonc34)CC2)cc1,-25,nt,nt,nt,3,nt
Cc1ccc(N(C)S(=O)(=O)c2ccc(-c3cc(C)no3)s2)cc1,35,nt,nt,nt,41*,5
CC(=O)Nc1ccc(NC2=C/C(=N/S(=O)(=O)c3cccs3)c3ccccc3C2=O)cc1,-32,3,3,35,43*,4
COC(=O)/C=C/c1ccc2c(c1)OCO2,12,2,9,11,-1,nt
Cc1cc(=O)oc2cc(Oc3ccc([N+](=O)[O-])cc3[N+](=O)[O-])ccc12,-15,2,4,1,8,nt
CCOc1cc(CNc2ccc3c(c2)OCCO3)cc(Br)c1OC,50,72*,73*,94*,82*,61*
O=[N+]([O-])c1cccc(C=Nc2cccc3ccccc23)c1O,-39,nt,nt,nt,32*,12
COc1cccc(/C=N/NC(=O)c2cc3c(OC)c(OC)ccc3[nH]2)c1OC,33,54*,42*,57*,55*,42*
CC(C)NC(=S)N/N=C/c1cc(Br)ccc1O,-14,-6,3,-10,94*,1
CC1CCc2c(C(=O)Nc3ccc(OC(F)(F)F)cc3)csc2C1 (stereo not drawn),-8,-4,0,-20,-2,nt
CCN1C(=O)C(O)(C2COC(C)(C)CC2=O)c2cc(Br)ccc21 (stereo not drawn),-5,22,33*,5,84*,1
Cc1ccc(-c2cc(C(=O)N/N=C/c3c(C)nn(-c4ccccc4)c3C)n[nH]2)s1,40,74*,82*,92*,68*,56*
CC(C)(C)c1ccc(C(=O)NN=C2CCCC2)cc1,-20,nt,nt,nt,3,nt
COc1ccccc1/C=C/c1nc2ccccc2c(=O)o1,-127,nt,nt,nt,6,nt
COc1cccc(C2c3[nH]c4ccccc4c3C[C@H]3C(=O)N(C4CCN(Cc5ccccc5)CC4)CC(=O)N23)c1 (stereo partly drawn),-11,nt,nt,nt,9,nt
